Experiment [1] addresses Transcription factor E2F1 (Homo sapiens) (UniProt Q01094). As to the kind of experiment: ATG_E2F_CIS: Attagene CIS-FACTORIAL HepG2 Assay for human E2F Transcription Factor 1 (AID 2282935). As to conditions: HepG2 Attagene cis-reporter, E2F reporter RNA transcripts; actives raise or lower the signal. The procedure, abridged:
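Gain or loss of reporter transcript, fitted against DMSO, reflects E2F1-driven transcription. Transiently transfected HepG2 dosed 24 h before RNA isolation. Quantified by fluorescent RT-PCR products separated by capillary electrophoresis.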

Experiment [2] is described as follows: ATG_E_Box_CIS: Attagene CIS-FACTORIAL HepG2 Assay for human Enhancer Box (E-box) (AID 2282936). As to conditions: HepG2 E-box cis-reporter transcription, actives raise or lower the signal. The procedure, abridged: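 E-box-driven reporter transcripts measured in transiently transfected HepG2 after 24 h exposure: RNA reverse-transcribed, PCR-amplified, fluorescently labelled, digested and resolved by capillary electrophoresis. Gain or loss relative to DMSO.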

Experiment [3] can be described thus: ATG_M_61_CIS: Attagene CIS-FACTORIAL HepG2 Assay for M61 Transcription Factor (Internal Marker) (AID 2282937). As to conditions: HepG2 Attagene CIS-FACTORIAL M61 internal marker reporter; actives raise or lower the signal. An outline of the steps:
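Endogenous transcription factor activity in HepG2 is read through transiently transfected cis-element reporter units. After 24 h dosing, RNA undergoes reverse transcription, PCR and primer extension with 6-FAM before capillary electrophoresis; DMSO-referenced bidirectional fit.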

A short description of experiment [4]: ATG_EGR_CIS: Attagene CIS-FACTORIAL HepG2 Assay for human Early Growth Response 1 (EGR1) (AID 2282938). As to conditions: HepG2 Attagene CIS-FACTORIAL EGR reporter mRNA; actives raise or lower the signal. An outline of the steps:
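Activity is taken as induction or loss of reporter mRNA versus DMSO, fitted bidirectionally. Transcripts from cis-regulated reporter units in transiently transfected HepG2 were measured after 24 h by RT-PCR with capillary electrophoresis.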

Experiment [5] can be described thus: ATG_M_19_CIS: Attagene CIS-FACTORIAL HepG2 Assay for M19 Transcription Factor (Internal Marker) (AID 2282939). As to conditions: HepG2 Attagene CIS-FACTORIAL M19 internal marker reporter; actives raise or lower the signal. The procedure, abridged:
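HepG2 cells transiently transfected with cis-regulated multiple reporter transcription units were dosed for 24 h; reporter mRNA was quantified by RT-PCR, 6-FAM primer-extension labelling, HpaI digestion and capillary electrophoresis, with bidirectional fitting against DMSO baseline.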

A short description of experiment [6]: ATG_ERE_CIS: Attagene CIS-FACTORIAL HepG2 Assay for Estrogen Response Element (ERE) (AID 2282940). As to conditions: HepG2 ERE cis-reporter, Attagene RNA transcript; actives raise or lower the signal. An outline of the steps: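 HepG2 cells transiently transfected with cis-promoter-driven multiplexed reporter transcription units report endogenous TF activity. After 24 h compound exposure, reporter mRNA is quantified by RT-PCR with capillary electrophoresis fluorescence; bidirectional fitting versus DMSO baseline.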

The nature of experiment [7]: ATG_Ets_CIS: Attagene CIS-FACTORIAL HepG2 Assay for human Erythroblast Transformation Specific (ETS) (AID 2282941). As to conditions: HepG2 ETS cis-reporter transcription, actives raise or lower the signal. The procedure, abridged:
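RT-PCR/capillary electrophoresis fluorescence read-out of reporter mRNA; HepG2 transient multi-reporter transfection; 24 h compound exposure; gain or loss of signal fitted bidirectionally relative to DMSO.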

A short description of experiment [8]: ATG_FoxO_CIS: Attagene CIS-FACTORIAL HepG2 Assay for human Forkhead box O (FoxO) (AID 2282943). As to conditions: HepG2 Attagene cis-reporter, FoxO element, mRNA; actives raise or lower the signal. The procedure, abridged:
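Endogenous transcription factor activity read from multiplexed cis-promoter reporter transcripts in transiently transfected HepG2, 24 h after dosing. Reporter RNA measured via RT-PCR plus capillary electrophoresis of FAM-labeled products; gain or loss relative to DMSO.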

Experiment [9] in a line: ATG_GATA_CIS: Attagene CIS-FACTORIAL HepG2 Assay for human GATA Binding Protein (AID 2282944). As to conditions: HepG2 GATA cis-element reporter, Attagene multiplex mRNA; actives raise or lower the signal. The procedure, abridged:
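HepG2 cells transiently transfected with multiplexed cis-element reporter units reflecting endogenous transcription factor activity; reporter mRNA measured after 24 h dosing by RT-PCR, 6-FAM labeling, HpaI digestion and capillary electrophoresis. Bidirectional fitting versus DMSO baseline.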

Active and inactive are the calls of the source. Rule for the calls: active = hit-call score of the fitted dose curve at least 0.9, where 1 is the maximum; inactive = score below 0.9.

Chain of Transcription factor E2F1 (Homo sapiens) (Q01094 whole entry, looked up): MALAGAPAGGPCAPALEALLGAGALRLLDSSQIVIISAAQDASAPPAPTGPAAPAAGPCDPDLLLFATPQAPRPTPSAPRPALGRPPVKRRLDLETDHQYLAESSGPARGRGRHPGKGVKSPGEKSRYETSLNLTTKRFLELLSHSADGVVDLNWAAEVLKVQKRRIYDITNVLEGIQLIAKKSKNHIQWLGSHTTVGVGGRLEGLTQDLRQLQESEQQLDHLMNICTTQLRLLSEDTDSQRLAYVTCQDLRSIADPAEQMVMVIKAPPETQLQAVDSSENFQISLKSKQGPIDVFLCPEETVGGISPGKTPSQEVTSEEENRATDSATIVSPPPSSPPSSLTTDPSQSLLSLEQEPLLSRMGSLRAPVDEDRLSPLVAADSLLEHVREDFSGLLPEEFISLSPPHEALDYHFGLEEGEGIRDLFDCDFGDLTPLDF

With `CCCCCCOC(=O)c1ccccc1O`, the call in [1], in experiment [2], in [3], in [4], in experiment [5] and in experiment [7] was inactive. Also, the result in experiment [8] and in experiment [9] was inactive. Besides, the AC50 (usually the concentration at which the activity in the assay is half-maximal) in experiment [6] was 31.4 µM (active).
Take `CC(C)(C)C(=O)CC(=O)C(F)(F)C(F)(F)C(F)(F)F`: the molecule was called inactive in experiment [1], in experiment [2], in experiment [3], in [4], in experiment [5] and in experiment [6]. The molecule was called inactive in experiment [7], in [8] and in experiment [9].
Take `FC(F)(I)C(F)(F)C(F)(F)C(F)(F)I`: the molecule was classed as inactive in experiment [1], in experiment [2], in [3], in experiment [4], in [5] and in experiment [7]. Further, the outcome in experiment [8] and in experiment [9] was inactive. Besides, the AC50 in [6] was 0.291 µM (active).
Consider `CC(C)=CCCC(C)CCOC(=O)C(C)C` (stereo not drawn), for which the outcome in experiment [1], in experiment [2], in experiment [3], in experiment [4], in experiment [5] and in experiment [6] was inactive. The molecule was called inactive in experiment [7], in experiment [8] and in experiment [9].
Take `OCC(F)(F)C(F)(F)C(F)(F)C(F)F`: the molecule was classed as inactive in [1], in experiment [2], in experiment [3], in experiment [4], in [5] and in experiment [6]. Besides, the outcome in [7], in experiment [8] and in experiment [9] was inactive.
On to `O=P(O)(O)OCCC(F)(F)C(F)(F)C(F)(F)C(F)(F)C(F)(F)C(F)(F)F`, for which the molecule was classed as inactive in experiment [1], in [2], in [3], in [4], in [5] and in experiment [7]. Moreover, the outcome in [8] and in experiment [9] was inactive. Besides, the AC50 in [6] is 18.3 µM (active).
As to `CCCCNc1ccccc1`, the outcome in experiment [1], in experiment [2], in experiment [3], in [4], in [5] and in experiment [6] was inactive. For the same molecule, the outcome in experiment [7], in [8] and in experiment [9] was inactive.
Take `CC/C=C\CCOC(C)=O`: the result in experiment [1], in experiment [2], in [3], in experiment [4], in experiment [5] and in experiment [6] was inactive. The call in experiment [7], in experiment [8] and in experiment [9] was inactive.
Turning to `N=C(N)C(F)(F)C(F)(F)C(F)(F)C(F)(F)C(F)(F)C(F)(F)C(F)(F)F`, the AC50 in experiment [1] was 199 µM (active); in [2], 68.5 µM (active); in [6], 38.6 µM (active); in experiment [9] it was 243 µM (active). The outcome in experiment [3], in experiment [4], in experiment [5], in [7] and in experiment [8] was inactive.
For `CC(=O)Nc1ccc(N=Nc2cc(C)ccc2O)cc1`, the molecule was classed as inactive in experiment [1], in experiment [2], in experiment [3], in [4], in experiment [5] and in [6]. Also, the call in experiment [7], in experiment [8] and in experiment [9] was inactive.
For the molecule `OCCCC(F)(F)C(F)(F)C(F)(F)F`, the molecule was called inactive in [1], in experiment [2], in [3], in experiment [4], in [5] and in [6]. For the same molecule, the result in experiment [7], in experiment [8] and in [9] was inactive.
As to `COC(=O)CCC(F)(F)C(F)(F)C(F)(F)C(F)(F)F`, the molecule was called inactive in [1], in [2], in experiment [3], in [4], in experiment [5] and in experiment [7]. In addition, the call in experiment [8] and in [9] was inactive. Moreover, the AC50 in experiment [6] was 6.98 µM (active).
